Laboratory results reported in PubChem BioAssay AID1220 (Sanford-Burnham Center for Chemical Genomics, 2008).
Among all 190,000 compounds or so, about 1,300 (0.68%) were called active. Shown is part of a subset that was picked to be rich in actives. A number with no mark means an inactive call. No stated cut-off is given here; in the data, active means inhibition above about 50%; inactive means the rest.

The molecules below were run against Mannose-6-phosphate isomerase (Homo sapiens) (UniProt P34949) (assay: human PMI inhibitors, high substrate, primary screen, biochemical, fluorescence intensity, high mannose 6-phosphate (AID 1220)). Conditions: recombinant PMI enzyme, coupled fluorescence intensity; at 20 µM; hits give high values.
Sequence of Mannose-6-phosphate isomerase (Homo sapiens) (P34949 whole entry, looked up): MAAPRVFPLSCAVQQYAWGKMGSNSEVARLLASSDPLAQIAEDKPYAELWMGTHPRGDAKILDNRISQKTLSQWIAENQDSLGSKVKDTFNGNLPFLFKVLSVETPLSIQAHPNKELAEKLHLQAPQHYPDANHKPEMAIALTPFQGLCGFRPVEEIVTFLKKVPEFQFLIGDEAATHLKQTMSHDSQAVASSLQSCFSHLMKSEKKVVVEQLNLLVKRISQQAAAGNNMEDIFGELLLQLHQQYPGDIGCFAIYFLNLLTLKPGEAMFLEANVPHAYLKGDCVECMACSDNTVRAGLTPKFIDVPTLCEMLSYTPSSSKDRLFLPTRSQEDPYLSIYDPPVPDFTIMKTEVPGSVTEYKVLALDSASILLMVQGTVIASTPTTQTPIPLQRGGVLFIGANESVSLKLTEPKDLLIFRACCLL
With `COC(=O)/C(=C1/Oc2ccc(C)cc2S1)C(F)(F)F` the inhibition was 1.2%.
`CCOc1ccc(CCNC(=O)COC(=O)c2cccnc2OCC)cc1OCC` gave an inhibition of 14.4%.
Molecule `O=C1C=C(Nc2ccc(Cl)cc2)CC(c2ccco2)C1` (stereo not given) has an inhibition of 5.8%.
Molecule `CC1=CC(C)(C)N(C(=O)CNC2CCCCC2)c2cc(C)ccc21` has an inhibition of 2.1%.
Work on `COc1ccc(-c2nnc(SC)o2)c(OC)c1` yielded an inhibition of 2%.
With `Cc1ccc2[nH]c3c(=O)n(CCN4CCNCC4)cnc3c2c1` the inhibition was 24.5%.
`CC(=O)c1cnc(Nc2ccc(C)cc2)s1` was tested, and the inhibition was 1.9%.
For `Nc1ccc2c3c(cccc13)CC2`, the inhibition was 64.4% (active).
Molecule `CCOC(=O)C1=C(c2ccccc2)NC(SCC(=O)Nc2cccc(C)c2)=C(C#N)C1c1ccco1` (stereo not given) has an inhibition of 15.6%.
`Cc1ccc(/C=C/C(=O)N2CCCN(C(=O)/C=C/c3ccc(C)cc3)CC2)cc1` showed an inhibition of 2.5%.
`COC(=O)c1oc2ccc(OC)cc2c1N` gave an inhibition of -2.9%.
For `Cc1nnc(SCc2ccc(F)cc2)n1NC/C=C/c1ccccc1`, the inhibition was 9.2%.
Work on `CCN(CC)S(=O)(=O)c1cccc(NC(=O)COC(=O)c2cc(=O)c3ccccc3o2)c1` yielded an inhibition of 9.7%.
Work on `CCCCN1C(=O)C(O)=C(C(C)=O)C1c1ccccc1` (stereo not given) yielded an inhibition of -7.7%.
In the case of `CCc1ccccc1N1CSC2=C(C#N)C(c3ccccc3F)CC(=O)N2C1` (stereo not given), the inhibition is reported as -5.1%.
Work on `O=C(CCNc1cc(Cl)cc(Cl)c1)c1cccs1` yielded an inhibition of 7.8%.
For `O=S(=O)(Cc1ccccc1Cl)N1CCCC1`, the inhibition was 8.9%.
`Nc1cccnc1-n1nc(C(F)(F)F)cc1C(F)(F)F` gave an inhibition of -0.6%.
`CC(=O)N(C1=C(N)C(=O)c2ccccc2C1=O)C(C)C` was tested, and the inhibition was 54.5% (active).
`CN(C)c1ccc(/C(=N\O)c2ccccc2)cc1` showed an inhibition of 5.9%.
In the case of `CC1CCCC(NC(=O)COC(=O)CSc2ccc3ccccc3c2)C1C` (stereo not given), the inhibition is reported as 7.7%.
`CCN(CC)C(=O)CSc1nc2ccccc2c(=O)n1OC` gave an inhibition of 4.5%.
With `CC(C)CC1C(C#N)=C(N)OC2=C1C(=O)CC(c1ccccc1)C2` (stereo not given) the inhibition was 57% (active).
In the case of `CC(=O)c1ccc2cccc3c2c1N=CN3C`, the inhibition is reported as 55.2% (active).
Molecule `CCN(CC)S(=O)(=O)c1ccc(Cl)c(NC(=O)c2ccc(C#N)cc2)c1` has an inhibition of -3.1%.
With `CCCCN1C(=O)Cc2c1nc(N)c1c(N)nc(N(CCC)CCC)c(C#N)c21` the inhibition was 56% (active).
Molecule `Clc1ccc(/C=N/c2c(-c3ccc(Cl)cc3)nc3n2CCS3)cc1` has an inhibition of 0.3%.
For `COc1ccc(NC(=O)/C(=C\c2cc(OC)c(OC)cc2[N+](=O)[O-])NC(=O)c2ccccc2)cc1`, the inhibition was 15.2%.
Molecule `NNC(=O)COc1cccc2cccnc12` has an inhibition of -9.1%.
In the case of `NC(=O)C1CCN(C(=O)c2cc3n(n2)C(C(F)(F)F)CC(c2ccco2)N3)CC1` (stereo not given), the inhibition is reported as 0.3%.
Molecule `Oc1c(Cl)cc(Cl)cc1/C=N/Nc1ncc(Br)cn1` has an inhibition of -22.9%.
With `Cc1ccccc1N=Cc1cc2c(cc1[N+](=O)[O-])OCO2` the inhibition was 53.3% (active).
`COc1cc(CNc2ccc(N3CCOCC3)cc2)cc(Br)c1OC` showed an inhibition of 9.3%.
Work on `CCOC(=O)CCCNC(=O)COC(=O)c1cccc(C)c1O` yielded an inhibition of -3.7%.
Work on `CNC(=S)Nc1cccc2[nH]ncc12` yielded an inhibition of 2.6%.
`Cc1c(Cl)c([N+](=O)[O-])nn1CCCC(=O)N1CCN(c2ccccc2)CC1` gave an inhibition of -19.1%.
`COC(=O)C1C(c2ccc(N(C)C)cc2)C(C(=O)OC)S(=O)(=O)CS1(=O)=O` (stereo not given) was tested, and the inhibition was 15%.
In the case of `O=C(COC(=O)c1cccs1)Nc1cc(S(=O)(=O)N2CCOCC2)ccc1Cl`, the inhibition is reported as -2.3%.
In the case of `Cc1ccc2c(c1C)OC(=O)CC2(C)C`, the inhibition is reported as -5.5%.
`C=CCc1cccc(C=Nc2cc(Br)ccc2O)c1O` was tested, and the inhibition was 57% (active).
`CCOc1cc(N2CCOCC2)c(OCC)cc1NC(=O)c1ccccc1` showed an inhibition of 28.4%.
`O=[N+]([O-])c1ccc(Oc2cccc3cccnc23)c([N+](=O)[O-])c1` was tested, and the inhibition was 11.4%.
In the case of `Clc1cccc(Cl)c1CNc1ccc(N2CCCC2)cc1`, the inhibition is reported as 84.4% (active).
Work on `CCN1CCN(Cc2nc3c(c(=O)n(C)c(=O)n3C)n2CCc2ccccc2)CC1` yielded an inhibition of -1.1%.
`CCCCn1c2nc3ccccc3nc2c2c(=N)oc(C)nc21` was tested, and the inhibition was 30.1%.
